Source: PubChem BioAssay (NCATS)
Results filed as inconclusive are left out. Where a call stands in place of a potency, no number is given. Activity calls are given as the source filed them. The call rests on the fitted dose curve; in most records, active means well fitted curve in the direction sought with a large enough effect; inconclusive means small, poorly fitted or top-dose-only effect, or another doubt; inactive means no such curve, though single readings can be large; an effect the other way counts as inactive or inconclusive.

The molecules below were run against phosphoglycerate mutase (Leishmania major) (UniProt Q4Q090) (assay: qHTS Validation Assay to Find Inhibitors of Phosphoglycerate Mutase (AID 504548)). Conditions: biochemical enzyme activity; series mostly up to 57.5 µM.
phosphoglycerate mutase (Leishmania major), sequence (Q4Q090 1-553): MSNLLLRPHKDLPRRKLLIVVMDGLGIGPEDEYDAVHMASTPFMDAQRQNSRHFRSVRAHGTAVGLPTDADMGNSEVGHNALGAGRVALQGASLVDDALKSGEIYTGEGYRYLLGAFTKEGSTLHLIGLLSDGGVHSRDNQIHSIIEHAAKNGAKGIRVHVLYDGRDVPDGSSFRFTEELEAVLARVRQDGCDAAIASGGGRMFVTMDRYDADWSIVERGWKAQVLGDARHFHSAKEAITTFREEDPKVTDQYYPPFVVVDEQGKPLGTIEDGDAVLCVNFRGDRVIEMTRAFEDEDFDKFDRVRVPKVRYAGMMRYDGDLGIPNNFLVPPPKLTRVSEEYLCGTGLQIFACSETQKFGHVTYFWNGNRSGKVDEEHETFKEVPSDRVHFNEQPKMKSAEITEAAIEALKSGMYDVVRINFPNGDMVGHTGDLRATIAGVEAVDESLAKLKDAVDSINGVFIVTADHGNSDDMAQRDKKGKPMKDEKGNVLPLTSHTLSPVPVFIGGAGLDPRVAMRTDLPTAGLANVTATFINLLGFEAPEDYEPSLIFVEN
Method in brief: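 Luminescent end-point read-out via Kinase-GloPlus after a 10-minute development. Reaction: 1.25nM Leishmania major PGAM with substrate and compound, 45 minutes at room temperature in TEA buffer (pH 7.6) with MgCl2 and Tween-20.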

SMILES | outcome
NC(=O)c1cn(Cc2c(F)cccc2F)nn1 | inactive
CN1CCN(CC(=O)N2c3ccccc3C(=O)Nc3cccnc32)CC1 | inactive
COc1ccc2c(c1OC)C(=O)O[C@@H]2[C@H]1c2c(cc3c(c2OC)OCO3)CCN1C | inactive
COc1ccc([C@@H]2Sc3ccccc3N(CCN(C)C)C(=O)[C@@H]2OC(C)=O)cc1 | inactive
CCOC(=O)C1=C(C)NC(C)=C(C(=O)OC)C1c1cccc([N+](=O)[O-])c1 (stereo not drawn) | inactive
CC(C)COCC(CN(Cc1ccccc1)c1ccccc1)N1CCCC1 (stereo not drawn) | inactive
C[n+]1cc2c3c(ccc2c2ccc4cc5c(cc4c21)OCO5)OCO3 | inactive
CN(C)C(=O)Oc1ccc[n+](C)c1 | inactive
CCCC(C(=O)OCCN(CC)CC)(c1ccccc1)c1ccccc1 | inactive
COC(=O)C1=C(C)NC(C)=C(C(=O)OC(C)(C)CN(C)CCC(c2ccccc2)c2ccccc2)C1c1cccc([N+](=O)[O-])c1 (stereo not drawn) | inactive
CCn1ccnc1CC1COc2ccccc2O1 (stereo not drawn) | inactive
NC1=NCC2c3ccccc3Cc3ccccc3N12 (stereo not drawn) | inactive
Cc1nc2c([nH]1)c(=O)n(C)c(=O)n2Cc1ccco1 | inactive
COc1cc(C(=O)OCCCN2CCCN(CCCOC(=O)c3cc(OC)c(OC)c(OC)c3)CC2)cc(OC)c1OC | inactive
C[C@]12CC[C@@H]3c4ccc(O)cc4C[C@@H](CCCCCCCCCS(=O)CCCC(F)(F)C(F)(F)F)[C@H]3[C@@H]1CC[C@@H]2O (stereo partly drawn) | inactive
Cc1nc2ccccn2c(=O)c1CCN1CCC(C(=O)c2ccc(F)cc2)CC1 | inactive
Cc1cccc(C)c1NC(=O)C(C)N (stereo not drawn) | inactive

SMILES | outcome
C#CCN(C)CCCOc1ccc(Cl)cc1Cl | inactive
CC(C)[N+](C)(CCOC(=O)C1c2ccccc2Oc2ccccc21)C(C)C | inactive
COc1ccc(CN(CCN(C)C)c2ccccn2)cc1 | inactive
CN1C[C@H](C(=O)N[C@]2(C)O[C@@]3(O)[C@@H]4CCCN4C(=O)[C@H](Cc4ccccc4)N3C2=O)C[C@@H]2c3cccc4[nH]cc(c34)C[C@H]21 | inactive
CC(=O)[C@@]1(O)CC[C@H]2[C@@H]3CCC4=CC(=O)CC[C@]4(C)[C@H]3CC[C@@]21C | inactive
CNC1(C)C2CCC(C2)C1(C)C (stereo not drawn) | inactive
CCOC(=O)C1=C(C)NC(C)=C(C(=O)OC)C1c1cccc(Cl)c1Cl (stereo not drawn) | inactive
CCCCNc1c(C(=O)OCC)c(C)nc2c1cnn2CC | inactive
Nc1nc(N)c2nc(-c3ccccc3)c(N)nc2n1 | inactive
CC1=C(C)C(=O)C(CCCCC#CCCCC#CCO)=C(C)C1=O | inactive
CN1C(=O)CC[C@H]1c1cccnc1 | inactive
Cc1nc2sccn2c(=O)c1CCN1CCC(=C(c2ccc(F)cc2)c2ccc(F)cc2)CC1 | inactive
CN(C)CCCN1c2ccccc2Sc2ccc(C(F)(F)F)cc21 | inactive
COc1cc(Cc2cnc(N)nc2N)cc(OC)c1OC | inactive
C[C@@H](O)[C@H]1C(=O)N2C(C(=O)O)=C(SCCN=CN)C[C@H]12 | inactive
CN(C)[C@@H]1C(=O)C(C(N)=O)=C(O)[C@@]2(O)C(=O)C3=C(O)c4c(O)ccc(Cl)c4[C@@H](O)[C@H]3C[C@@H]12 | inactive
C[C@]12CCC(=O)C=C1CC[C@@H]1[C@@H]2C(=O)C[C@@]2(C)[C@H]1CC[C@]2(O)C(=O)CO | inactive

What follows are molecules tested against Ubiquitin carboxyl-terminal hydrolase 1 (Homo sapiens) (UniProt O94782) (assay: Inhibitors of USP1/UAF1: Pilot qHTS (AID 504865;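 further: rhodamine fluorescence freed from ubiquitin-rhodamine substrate followed over time; top concentration of the series differs between compounds; nearly all actives have a fitted effect of over 35% in size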)). Conditions: purified USP1/UAF1, Ub-rhodamine cleavage fluorescence; series mostly up to 114 µM.
Ubiquitin carboxyl-terminal hydrolase 1 (Homo sapiens), sequence (O94782 whole entry, looked up): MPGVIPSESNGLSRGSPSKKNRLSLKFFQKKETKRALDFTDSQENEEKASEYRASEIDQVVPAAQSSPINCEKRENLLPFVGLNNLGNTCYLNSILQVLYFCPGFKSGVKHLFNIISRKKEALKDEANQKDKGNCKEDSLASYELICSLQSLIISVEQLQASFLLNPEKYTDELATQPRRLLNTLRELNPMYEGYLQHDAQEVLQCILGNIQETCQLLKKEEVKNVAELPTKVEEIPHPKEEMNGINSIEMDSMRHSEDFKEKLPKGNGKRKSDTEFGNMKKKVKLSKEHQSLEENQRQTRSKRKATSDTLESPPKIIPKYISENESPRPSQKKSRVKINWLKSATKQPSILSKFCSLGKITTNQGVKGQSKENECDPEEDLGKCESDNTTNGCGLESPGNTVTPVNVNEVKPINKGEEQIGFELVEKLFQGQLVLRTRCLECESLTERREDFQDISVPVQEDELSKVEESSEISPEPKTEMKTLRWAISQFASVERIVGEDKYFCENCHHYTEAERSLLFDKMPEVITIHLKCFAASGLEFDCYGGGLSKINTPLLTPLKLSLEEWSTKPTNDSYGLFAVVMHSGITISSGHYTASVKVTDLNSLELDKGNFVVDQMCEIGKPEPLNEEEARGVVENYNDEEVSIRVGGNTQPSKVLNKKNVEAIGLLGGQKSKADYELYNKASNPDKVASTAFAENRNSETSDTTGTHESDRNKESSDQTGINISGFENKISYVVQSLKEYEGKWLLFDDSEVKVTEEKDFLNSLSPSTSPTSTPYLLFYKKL
Method in brief: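 Kinetic fluorescence assay: 1nM USP1/UAF1, 15 min compound preincubation, then 150nM Ub-Rho; 480/540 nm.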

SMILES | Potency
NC(=O)c1cn(Cc2c(F)cccc2F)nn1 | inactive
CN1CCN(CC(=O)N2c3ccccc3C(=O)Nc3cccnc32)CC1 | inactive
COc1ccc2c(c1OC)C(=O)O[C@@H]2[C@H]1c2c(cc3c(c2OC)OCO3)CCN1C | inactive
COc1ccc([C@@H]2Sc3ccccc3N(CCN(C)C)C(=O)[C@@H]2OC(C)=O)cc1 | inactive
CCOC(=O)C1=C(C)NC(C)=C(C(=O)OC)C1c1cccc([N+](=O)[O-])c1 (stereo not drawn) | inactive
CC(C)COCC(CN(Cc1ccccc1)c1ccccc1)N1CCCC1 (stereo not drawn) | inactive
C[n+]1cc2c3c(ccc2c2ccc4cc5c(cc4c21)OCO5)OCO3 | inactive
CN(C)C(=O)Oc1ccc[n+](C)c1 | inactive
CCCC(C(=O)OCCN(CC)CC)(c1ccccc1)c1ccccc1 | inactive
CCn1ccnc1CC1COc2ccccc2O1 (stereo not drawn) | inactive
NC1=NCC2c3ccccc3Cc3ccccc3N12 (stereo not drawn) | inactive
CCCCOCCOCCOCc1cc2c(cc1CCC)OCO2 | inactive
Cc1nc2c([nH]1)c(=O)n(C)c(=O)n2Cc1ccco1 | inactive
COc1cc(C(=O)OCCCN2CCCN(CCCOC(=O)c3cc(OC)c(OC)c(OC)c3)CC2)cc(OC)c1OC | inactive
NC(=Nc1ccccc1)Nc1ccccc1 | inactive
Cc1nc2ccccn2c(=O)c1CCN1CCC(C(=O)c2ccc(F)cc2)CC1 | inactive
Cc1cccc(C)c1NC(=O)C(C)N (stereo not drawn) | inactive
C#CCN(C)CCCOc1ccc(Cl)cc1Cl | inactive
CC(C)[N+](C)(CCOC(=O)C1c2ccccc2Oc2ccccc21)C(C)C | inactive
COc1ccc(CN(CCN(C)C)c2ccccn2)cc1 | inactive
CC(=O)[C@@]1(O)CC[C@H]2[C@@H]3CCC4=CC(=O)CC[C@]4(C)[C@H]3CC[C@@]21C | inactive
CNC1(C)C2CCC(C2)C1(C)C (stereo not drawn) | inactive
CCCCNc1c(C(=O)OCC)c(C)nc2c1cnn2CC | inactive
Nc1nc(N)c2nc(-c3ccccc3)c(N)nc2n1 | inactive
CN1C(=O)CC[C@H]1c1cccnc1 | inactive
COc1cc(Cc2cnc(N)nc2N)cc(OC)c1OC | inactive
C[C@@H](O)[C@H]1C(=O)N2C(C(=O)O)=C(SCCN=CN)C[C@H]12 | inactive
CN(C)[C@@H]1C(=O)C(C(N)=O)=C(O)[C@@]2(O)C(=O)C3=C(O)c4c(O)ccc(Cl)c4[C@@H](O)[C@H]3C[C@@H]12 | inactive
C[C@]12CCC(=O)C=C1CC[C@@H]1[C@@H]2C(=O)C[C@@]2(C)[C@H]1CC[C@]2(O)C(=O)CO | inactive
